# According to the supplement of paper PMC4466140:
# Tests used:
# Assay in all cases: SPOT peptide array binding signal intensity (averaged, normalized) (arbitrary units (background-subtracted, floor 0; scale differs between SH3 domains)); higher = stronger binding of the SH3 domain to the peptide
# AgAbp1 = molecular target: AgAbp1
# Method in brief: (§1)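 Cellulose membranes carried synthetic 15-mer peptides with cysteines swapped for serines. These were incubated overnight at 4°C with 10 μg/ml of GST-fused SH3 domains from four yeast species in TBS-based blocking buffer. Binding signal, detected with anti-GST antibody and quantified in Genespotter, is the normalized, background-subtracted spot intensity averaged over replicates, in arbitrary units specific to each domain.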
# AgBbc1 = molecular target: AgBbc1
# Method in brief: as §1
# AgBem1-D1 = molecular target: AgBem1-D1
# Method in brief: as §1
# AgBzz1-D1 = molecular target: AgBzz1-D1
# Method in brief: as §1
# AgBzz1-D2 = molecular target: AgBzz1-D2
# Method in brief: as §1
# AgCyk3 = molecular target: AgCyk3
# Method in brief: as §1
# AgFus1 = molecular target: AgFus1
# Method in brief: as §1
# AgHof1 = molecular target: AgHof1
# Method in brief: as §1
# AgHse1 = molecular target: AgHse1
# Method in brief: as §1
# AgLsb1 = molecular target: AgLsb1
# Method in brief: as §1
# AgLsb4 = molecular target: AgLsb4
# Method in brief: as §1
# AgMyo5 = molecular target: AgMyo5
# Method in brief: as §1
# AgNbp2 = molecular target: AgNbp2
# Method in brief: as §1
# AgRvs167 = molecular target: AgRvs167
# Method in brief: as §1
# AgSho1 = molecular target: AgSho1
# Method in brief: as §1
# AgSla1-D1-D2 = molecular target: AgSla1-D1-D2
# Method in brief: as §1
# AgSla1-D3 = molecular target: AgSla1-D3
# Method in brief: as §1
# CaAbp1-D1 = molecular target: CaAbp1-D1
# Method in brief: as §1
# CaAbp1-D2 = molecular target: CaAbp1-D2
# Method in brief: as §1
# CaBbc1 = molecular target: CaBbc1
# Method in brief: as §1
# CaBem1-D1 = molecular target: CaBem1-D1
# Method in brief: as §1
# CaBzz1-D1 = molecular target: CaBzz1-D1
# Method in brief: as §1
# CaBzz1-D2 = molecular target: CaBzz1-D2
# Method in brief: as §1
# CaCyk3 = molecular target: CaCyk3
# Method in brief: as §1
# CaFus1 = molecular target: CaFus1
# Method in brief: as §1
# CaHof1 = molecular target: CaHof1
# Method in brief: as §1
# CaHse1 = molecular target: CaHse1
# Method in brief: as §1
# CaLsb1 = molecular target: CaLsb1
# Method in brief: as §1
# CaLsb4 = molecular target: CaLsb4
# Method in brief: as §1
# CaMyo5 = molecular target: CaMyo5
# Method in brief: as §1
# CaNbp2 = molecular target: CaNbp2
# Method in brief: as §1
# CaRvs167 = molecular target: CaRvs167
# Method in brief: as §1
# CaRvs167-3 = molecular target: CaRvs167-3
# Method in brief: as §1
# CaSho1 = molecular target: CaSho1
# Method in brief: as §1
# CaSla1-D1-D2 = molecular target: CaSla1-D1-D2
# Method in brief: as §1
# CaSla1-D3 = molecular target: CaSla1-D3
# Method in brief: as §1
# ScAbp1 = molecular target: ScAbp1
# Method in brief: as §1
# ScBbc1 = molecular target: ScBbc1
# Method in brief: as §1
# ScBem1-D1 = molecular target: ScBem1-D1
# Method in brief: as §1
# ScBzz1-D1 = molecular target: ScBzz1-D1
# Method in brief: as §1
# ScBzz1-D2 = molecular target: ScBzz1-D2
# Method in brief: as §1
# ScCyk3 = molecular target: ScCyk3
# Method in brief: as §1
# ScFus1 = molecular target: ScFus1
# Method in brief: as §1
# ScHof1 = molecular target: ScHof1
# Method in brief: as §1
# ScHse1 = molecular target: ScHse1
# Method in brief: as §1
# ScLsb1 = molecular target: ScLsb1
# Method in brief: as §1
# ScLsb2 = molecular target: ScLsb2
# Method in brief: as §1
# ScLsb3 = molecular target: ScLsb3
# Method in brief: as §1
# ScLsb4 = molecular target: ScLsb4
# Method in brief: as §1
# ScMyo3 = molecular target: ScMyo3
# Method in brief: as §1
# ScMyo5 = molecular target: ScMyo5
# Method in brief: as §1
# ScNbp2 = molecular target: ScNbp2
# Method in brief: as §1
# ScPex13 = molecular target: ScPex13
# Method in brief: as §1
# ScRvs167 = molecular target: ScRvs167
# Method in brief: as §1
# ScSho1 = molecular target: ScSho1
# Method in brief: as §1
# ScSla1-D1-D2 = molecular target: ScSla1-D1-D2
# Method in brief: as §1
# ScSla1-D3 = molecular target: ScSla1-D3
# Method in brief: as §1
# SpAbp1-D1 = molecular target: SpAbp1-D1
# Method in brief: as §1
# SpBbc1 = molecular target: SpBbc1
# Method in brief: as §1
# SpBzz1-D1 = molecular target: SpBzz1-D1
# Method in brief: as §1
binder,measurement,setting,value
ATNVPVAPPPPPASL,SPOT peptide array binding signal intensity,AgAbp1,≤ 0
same,SPOT peptide array binding signal intensity,AgBbc1,2.75
same,SPOT peptide array binding signal intensity,AgBem1-D1,≤ 0
same,SPOT peptide array binding signal intensity,AgBzz1-D1,1
same,SPOT peptide array binding signal intensity,AgBzz1-D2,≤ 0
same,SPOT peptide array binding signal intensity,AgCyk3,2
same,SPOT peptide array binding signal intensity,AgFus1,≤ 0
same,SPOT peptide array binding signal intensity,AgHof1,3
same,SPOT peptide array binding signal intensity,AgHse1,27
same,SPOT peptide array binding signal intensity,AgLsb1,≤ 0
same,SPOT peptide array binding signal intensity,AgLsb4,≤ 0
same,SPOT peptide array binding signal intensity,AgMyo5,468
same,SPOT peptide array binding signal intensity,AgNbp2,≤ 0
same,SPOT peptide array binding signal intensity,AgRvs167,≤ 0
same,SPOT peptide array binding signal intensity,AgSho1,≤ 0
same,SPOT peptide array binding signal intensity,AgSla1-D1-D2,4.5
same,SPOT peptide array binding signal intensity,AgSla1-D3,≤ 0
same,SPOT peptide array binding signal intensity,CaAbp1-D1,≤ 0
same,SPOT peptide array binding signal intensity,CaAbp1-D2,≤ 0
same,SPOT peptide array binding signal intensity,CaBbc1,≤ 0
same,SPOT peptide array binding signal intensity,CaBem1-D1,≤ 0
same,SPOT peptide array binding signal intensity,CaBzz1-D1,23
same,SPOT peptide array binding signal intensity,CaBzz1-D2,0.25
same,SPOT peptide array binding signal intensity,CaCyk3,4
same,SPOT peptide array binding signal intensity,CaFus1,≤ 0
same,SPOT peptide array binding signal intensity,CaHof1,1
same,SPOT peptide array binding signal intensity,CaHse1,0.5
same,SPOT peptide array binding signal intensity,CaLsb1,≤ 0
same,SPOT peptide array binding signal intensity,CaLsb4,≤ 0
same,SPOT peptide array binding signal intensity,CaMyo5,13.8
same,SPOT peptide array binding signal intensity,CaNbp2,18
same,SPOT peptide array binding signal intensity,CaRvs167,≤ 0
same,SPOT peptide array binding signal intensity,CaRvs167-3,6.5
same,SPOT peptide array binding signal intensity,CaSho1,≤ 0
same,SPOT peptide array binding signal intensity,CaSla1-D1-D2,≤ 0
same,SPOT peptide array binding signal intensity,CaSla1-D3,≤ 0
same,SPOT peptide array binding signal intensity,ScAbp1,1
same,SPOT peptide array binding signal intensity,ScBbc1,2.25
same,SPOT peptide array binding signal intensity,ScBem1-D1,≤ 0
same,SPOT peptide array binding signal intensity,ScBzz1-D1,≤ 0
same,SPOT peptide array binding signal intensity,ScBzz1-D2,2
same,SPOT peptide array binding signal intensity,ScCyk3,1
same,SPOT peptide array binding signal intensity,ScFus1,≤ 0
same,SPOT peptide array binding signal intensity,ScHof1,≤ 0
same,SPOT peptide array binding signal intensity,ScHse1,≤ 0
same,SPOT peptide array binding signal intensity,ScLsb1,0.25
same,SPOT peptide array binding signal intensity,ScLsb2,≤ 0
same,SPOT peptide array binding signal intensity,ScLsb3,≤ 0
same,SPOT peptide array binding signal intensity,ScLsb4,2
same,SPOT peptide array binding signal intensity,ScMyo3,1430
same,SPOT peptide array binding signal intensity,ScMyo5,161
same,SPOT peptide array binding signal intensity,ScNbp2,≤ 0
same,SPOT peptide array binding signal intensity,ScPex13,≤ 0
same,SPOT peptide array binding signal intensity,ScRvs167,≤ 0
same,SPOT peptide array binding signal intensity,ScSho1,≤ 0
same,SPOT peptide array binding signal intensity,ScSla1-D1-D2,≤ 0
same,SPOT peptide array binding signal intensity,ScSla1-D3,2.25
same,SPOT peptide array binding signal intensity,SpAbp1-D1,≤ 0
same,SPOT peptide array binding signal intensity,SpBbc1,≤ 0
same,SPOT peptide array binding signal intensity,SpBzz1-D1,125
